Data on two compounds can be found in PubChem BioAssay (NCATS).

Results filed as inconclusive are left out. Calls of active or inactive are those of the source. Unless noted, the call rests on the fitted dose curve; in most records, active means well fitted curve in the direction sought with a large enough effect; inconclusive means small, poorly fitted or top-dose-only effect, or another doubt; inactive means no such curve, though single readings can be large; an effect the other way counts as inactive or inconclusive.

A short description of experiment [1]: Cell Viability - Jurkat (AID 426;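 active means dose-dependent loss of cell ATP signal giving a full or clear fitted curve, ranked by lower potency value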; further: potency means the concentration at half of the fitted maximal effect). Particulars: qHTS. In a few lines:
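Cytotoxicity was scored as loss of cellular ATP, measured by luciferase-based luminescence, in Jurkat clone E6-1 cells after 40 h compound treatment; tamoxifen and doxorubicin served as positive controls.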
Background: Quantitative high-throughput screening tests each substance at several concentrations.

The nature of experiment [2]: Cell Viability - Hek293 (AID 427;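 active means compounds whose dose-response curve shows a full or clear partial loss of cell viability, called from curve shape rather than a numeric limit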;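 further: potency means the concentration at half of the fitted maximal effect; cells exposed to compound for 40 hours at 37 °C before reading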). Particulars: qHTS. In short, it runs like this:
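HEK293 cells in complete medium were exposed to compound for 40 hr at 37 °C, then cellular ATP was read by CellTiter-Glo luminescence. Data were normalized to DMSO (basal) and 100 uM tamoxifen (100% inhibition), and AC50 came from Hill fits.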

The nature of experiment [3]: Cell Viability - SK-N-SH (AID 435; calls by dose curve;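 further: potency means the concentration at half of the fitted maximal effect; compound exposure lasted 40 h at 37 °C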). Particulars: SK-N-SH neuroblastoma cell viability qHTS. In short, it runs like this: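 Cells seeded at 1500 per well and incubated 5 hr at 37 °C. Compound added, then 40 hr at 37 °C. CellTiter-Glo added, 20 min at room temperature, luminescence read.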
The nature of experiment [4]: Cellular Toxicity (caspase-3) Jurkat (AID 655).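 Further: cells exposed to compound for 16 h at 37 °C before reading.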 To be noted: Jurkat caspase-3 activation, luminescence; caspase-3 activation: at 92.2 µM (top of the series), DMSO = 0%, tamoxifen = 100%. In short, it runs like this:
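Caspase 3/7 activation is scored as increased luminescence in Jurkat cells cultured with compound for 16 hours in complete medium. AC50 values come from Hill fits of qHTS concentration-response data normalized to DMSO and 100 uM tamoxifen controls.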

Experiment [5] is described as follows: Cell Viability - LYMP2-004 (AID 966).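 Further: plate controls were DMSO only for no effect and tetraoctylammonium bromide control for full effect; nearly all actives have a fitted effect of over 65% in size.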 Particulars: LYMP2-004 lymphoblastoid cell viability, qHTS; series mostly up to 92.2 µM. In short, it runs like this: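 Viable-cell number estimated from ATP luminescence (CellTiter-Glo) in 2500 human lymphoblastoid cells/well after 24 hr at 37 C with compound. AC50 fitted to the standard Hill equation.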
The nature of experiment [6]: Cell Viability - LYMP2-015 (AID 971).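 Further: 0% = DMSO only and full effect = 92 µM tetraoctylammonium bromide; nearly all actives have a fitted effect of over 55% in size.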 Particulars: LYMP2-015 lymphoblastoid cell viability; series mostly up to 92.2 µM. In a few lines: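 AC50 values reflect Hill-model fits of ATP-based luminescence (CellTiter-Glo) from a human lymphoblastoid line, 2500 cells/well, treated 24 hr at 37 C.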
Experiment [7] is described as follows: Cell Viability - LYMP2-019 (AID 973).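 Further: cells exposed to compound for 24 h at 37 °C; 0% = DMSO alone and full effect = 92 µM tetraoctylammonium bromide; nearly all actives have a fitted effect of over 55% in size.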 To be noted: LYMP2-019 lymphoblastoid cell line viability; series mostly up to 92.2 µM. In short, it runs like this:
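AC50 values come from Hill-equation modelling of qHTS concentration-response curves, where viability is measured as luciferase-based ATP luminescence in the lymphoblastoid line after 24 hr compound exposure in complete culture medium.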

Experiment [8] in a line: Cell Viability - LYMP2-021 (AID 974).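 Further: compound exposure lasts 24 hours at 37 °C; on the % scale 0 is the no-effect control and ±100 the full control effect; nearly all actives have a fitted effect of over 55% in size.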 Particulars: LYMP2-021 lymphoblastoid cells viability; series mostly up to 92.2 µM. In short, it runs like this: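 In qHTS format, compounds are tested against 2500 lymphoblastoid cells per well for 24 h; viable cell number is inferred from ATP-driven luciferase light, and Hill-equation fitting yields AC50 values.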
A short description of experiment [9]: Cell Viability - LYMP2-025 (AID 976).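 Further: cells exposed to compound for 24 h at 37 °C; plate controls were DMSO only for no effect and tetraoctylammonium bromide control for full effect.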 To be noted: LYMP2-025 lymphoblastoid cell viability; series mostly up to 92.2 µM. In a few lines:
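Luminescent ATP readout after 24 hr treatment of a human lymphoblastoid line (LYMP2-025, 2500 cells/well, 37 C). Reagent developed 30 min at room temperature; AC50 fitted with the Hill equation.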

A short description of experiment [10]: Cell Viability - LYMP2-006 (AID 978).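 Further: cells exposed to compound for 24 hours; on the % scale 0 is the no-effect control and ±100 the full control effect; nearly all actives have a fitted effect of over 60% in size.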 To be noted: LYMP2-006 lymphoblastoid cell viability, qHTS; series mostly up to 92.2 µM. In a few lines:
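Concentration-dependent loss of intracellular ATP in a human lymphoblastoid line after 24 hr treatment at 37 C was measured by CellTiter-Glo luminescence, with AC50 values obtained from standard Hill-equation modelling.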

Experiment [11] is described as follows: Cell Viability - LYMP2-007 (AID 979).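 Further: cells exposed to compound for 24 h before reading; 0% = DMSO only and the negative end = 92 µM tetraoctylammonium bromide; nearly all actives have a fitted effect of over 60% in size.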 To be noted: LYMP2-007 lymphoblastoid cell viability; series mostly up to 92.2 µM. In short, it runs like this:
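Measured via luciferase-based ATP quantitation: lymphoblastoid cells, 24 hr compound exposure at 37 C, AC50 from Hill fits.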

Experiment [12] is described as follows: Cell Viability - LYMP2-008 (AID 980).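 Further: cells exposed to compound for 24 h at 37 °C; on the % scale 0 is the no-effect control and ±100 the full control effect; nearly all actives have a fitted effect of over 60% in size.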 Particulars: LYMP2-008 lymphoblastoid cell viability, qHTS; series mostly up to 92.2 µM. In short, it runs like this:
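Measured: ATP-dependent luminescence, proportional to viable cell number, in human lymphoblastoid cells treated 24 hr with compound in complete culture medium. Values are AC50s from Hill-equation modelling of qHTS titrations.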

Experiment [13] in a line: Cell Viability - LYMP2-014 (AID 983).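 Further: cells exposed to compound for 24 h at 37 °C; plate controls were DMSO only for no effect and 92 µM tetraoctylammonium bromide for full effect; nearly all actives have a fitted effect of over 50% in size.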 To be noted: LYMP2-014 lymphoblastoid cells, viability qHTS; series mostly up to 92.2 µM. In short, it runs like this:
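Quantitative HTS in lymphoblastoid cells: 24 hr compound exposure, then CellTiter-Glo ATP luminescence. Positive control was tetraoctylammonium bromide, 6.4pM to 92 uM.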

A short description of experiment [14]: Cell Viability - LYMP2-018 (AID 985).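 Further: plate controls were DMSO only for no effect and tetraoctylammonium bromide at 92 µM for full effect; nearly all actives have a fitted effect of over 50% in size.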 Particulars: LYMP2-018 lymphoblastoid cells, viability (qHTS); series mostly up to 92.2 µM. In short, it runs like this:
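In this qHTS viability assay, cells are treated for 24 hr and cellular ATP is quantified by luciferase-based luminescence, with tetraoctylammonium bromide as positive control.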

A short description of experiment [15]: Cell Viability - LYMP2-020 (AID 986).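 Further: cells exposed to compound for 24 h at 37 °C; plate controls were DMSO only for no effect and tetraoctylammonium bromide at 92 µM for full effect; nearly all actives have a fitted effect of over 55% in size.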 To be noted: series mostly up to 92.2 µM. In a few lines:
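Cells at 2500 per well receive a 24 hr compound exposure at 37 C. Viability is measured as ATP-dependent luciferase luminescence, with AC50 modeled from qHTS concentration-response curves.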

Experiment [16] is described as follows: Cell Viability - LYMP1-002 - Assay at 40 hr (AID 994).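 Further: 0% = DMSO only and full inhibition = 92 µM tetraoctylammonium bromide; nearly all actives have a fitted effect of over 60% in size.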 To be noted: LYMP1-002 lymphoblastoid cell viability; series mostly up to 92.2 µM. In a few lines:
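Concentration-dependent ATP loss after 40 hr treatment at 37 C defined toxicity; AC50 values were obtained by fitting the standard Hill equation.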

Experiment [17] can be described thus: qHTS assay for small molecule antagonists of retinoid X receptor alpha signaling (AID 588546).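 Further: cells stimulated with 9-cis-retinoic acid as agonist; on the % scale 0 is the no-effect control and ±100 the full control effect.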 Particulars: HEK293T RXRa-UAS-bla, beta-lactamase ratio, antagonist mode; measured here: W530 green channel, cytotoxicity proxy. In short, it runs like this:
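Beta-lactamase reporter inhibition, read as CCF4 fluorescence ratio (ex 405, em 460/530 nm) after 2 h at RT. HEK293T UAS-bla cells, 2500/well, were stimulated with 9-cis-RA at 500 or 100 nM final alongside test compound for 18 h at 37 C.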

The target in experiment [18] is Voltage-gated inwardly rectifying potassium channel KCNH2 (Homo sapiens) (UniProt Q12809). Nature of the experiment: qHTS Assay for Small Molecule Inhibitors of the Human hERG Channel Activity (AID 588834).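 Further: top concentration of the series differs between compounds; on the % scale 0 is the no-effect control and ±100 the full control effect; lower thallium flux fluorescence means stronger hERG block; nearly all actives have a fitted effect of over 50% in size.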 Particulars: U2OS BacMam hERG, FluxOR thallium flux fluorescence; series mostly up to 92.2 µM. In a few lines: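 Cells were infected with hERG-BacMam virus for 4 hrs at room temperature, grown overnight, then seeded at 2000/well. After dye loading and roughly 10 min compound treatment, thallium influx was triggered and fluorescence recorded.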
Chain of Voltage-gated inwardly rectifying potassium channel KCNH2 (Homo sapiens) (Q12809 whole entry, looked up): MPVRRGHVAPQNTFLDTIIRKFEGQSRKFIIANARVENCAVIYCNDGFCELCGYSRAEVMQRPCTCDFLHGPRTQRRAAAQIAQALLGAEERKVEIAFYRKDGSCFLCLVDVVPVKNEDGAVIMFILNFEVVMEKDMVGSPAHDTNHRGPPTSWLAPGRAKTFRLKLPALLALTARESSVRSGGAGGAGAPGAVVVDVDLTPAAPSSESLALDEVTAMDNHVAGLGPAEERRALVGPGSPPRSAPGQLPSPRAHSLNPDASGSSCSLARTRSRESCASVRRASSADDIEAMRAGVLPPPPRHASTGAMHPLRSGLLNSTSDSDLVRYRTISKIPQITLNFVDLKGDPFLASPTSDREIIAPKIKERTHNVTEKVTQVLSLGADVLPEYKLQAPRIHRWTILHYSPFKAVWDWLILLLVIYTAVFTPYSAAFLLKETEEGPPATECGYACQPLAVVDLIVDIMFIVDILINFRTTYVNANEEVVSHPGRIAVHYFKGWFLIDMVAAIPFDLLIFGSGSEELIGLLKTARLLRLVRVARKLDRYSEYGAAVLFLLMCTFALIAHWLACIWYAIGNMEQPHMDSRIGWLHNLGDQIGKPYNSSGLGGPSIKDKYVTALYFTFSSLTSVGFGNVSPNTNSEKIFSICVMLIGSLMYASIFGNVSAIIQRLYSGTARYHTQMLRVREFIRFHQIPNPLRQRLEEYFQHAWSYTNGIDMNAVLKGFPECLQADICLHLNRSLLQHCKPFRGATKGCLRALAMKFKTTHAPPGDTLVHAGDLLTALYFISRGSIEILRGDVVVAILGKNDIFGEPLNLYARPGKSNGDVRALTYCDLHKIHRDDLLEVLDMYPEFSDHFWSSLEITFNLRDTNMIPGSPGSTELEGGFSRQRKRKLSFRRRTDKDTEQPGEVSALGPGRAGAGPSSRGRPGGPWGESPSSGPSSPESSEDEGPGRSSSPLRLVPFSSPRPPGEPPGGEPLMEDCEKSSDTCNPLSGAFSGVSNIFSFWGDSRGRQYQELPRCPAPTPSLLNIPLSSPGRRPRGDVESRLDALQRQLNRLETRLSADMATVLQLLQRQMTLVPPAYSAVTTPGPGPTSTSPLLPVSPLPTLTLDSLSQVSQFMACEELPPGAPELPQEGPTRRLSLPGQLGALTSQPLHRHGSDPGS

Experiment [19] in a line: qHTS assay for small molecule agonists of the antioxidant response element (ARE) signaling pathway measured by Nrf2-dependant transcriptional activity - cell viability counter screen (AID 720653; active means well fitted curve in the direction sought with a large enough effect in the repeat runs; an effect the other way counts as inactive or inconclusive; further: on the % scale 0 is the no-effect control and ±100 the full control effect). To be noted: ARE-bla HepG2 viability, CellTiter-Glo ATP luminescence, 16 h; stronger effect = lower value. In short, it runs like this:
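ARE-bla HepG2 cells (2,000/well) rested 5 hrs at 37C/5% CO2, then exposed to compounds in DMSO for 16 hrs. Viability was read in the same wells as intracellular ATP by luminescence, 30 min at room temperature after reagent addition.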

As for `Nc1cccc(Cl)c1`, the Potency in experiment [1], in [2] and in [3] was > 92 µM (inactive) in each case. In addition, the caspase-3 activation in experiment [4] was 11.8% (inactive). Also, the Potency entry in [5], in [6], in [7], in [8], in experiment [9] and in [10] was “inactive” in each case. Moreover, the Potency entry in experiment [11], in experiment [12], in experiment [13], in [14], in experiment [15] and in experiment [16] was “inactive” in each case. The Potency result in experiment [18] was “inactive”. Besides, the max response in experiment [17] amounted to 0.683%.
As for `C[N+](=O)[O-]`, the Potency in experiment [1], in experiment [2] and in experiment [3] was > 92 µM (inactive) in each case. The caspase-3 activation in [4] was 0.536% (inactive). For the same compound, the Potency result in [5], in experiment [6], in experiment [7], in [8], in experiment [9] and in experiment [10] was “inactive” each time. The Potency result in experiment [11], in [12], in experiment [13], in experiment [14], in experiment [15] and in experiment [16] was “inactive” throughout. For the same compound, the Potency entry in [18] was “inactive”. Further, the figures for the max response in experiment [17] and in [19] were -7.25% and -1.82% (inactive), respectively.
